# Measured values from PubChem BioAssay (NCI).
# The panel holds about 83,000 compounds, 20% with a hit somewhere; the sample as a whole holds those more often.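 Method: cells in 96-well plates; compound added at one concentration; 48 h incubation; percent growth measured; values under 10 scored active.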 Values without a mark were called inactive. Activity calls are given as the source filed them.
# Tests used:
# Assay in all cases: NCI-60 one-dose screen, 48 h (100 = growth as untreated, 0 = no growth, -100 = all killed)
# Conditions in all cases: 10 µM unless noted
# [1] = tested on: HCT-15 colon
# [2] = tested on: HT29 colon
# [3] = tested on: SNB-75 CNS
# [4] = tested on: SNB-19 CNS
# [5] = tested on: PC-3 prostate
# [6] = tested on: SK-MEL-5 melanoma
# [7] = tested on: UACC-62 melanoma
# [8] = tested on: SK-MEL-28 melanoma
# [9] = tested on: SK-MEL-2 melanoma
# [10] = tested on: EKVX NSCLC
# [11] = tested on: SN12C renal
# [12] = tested on: UO-31 renal
# [13] = tested on: TK-10 renal
# [14] = tested on: CAKI-1 renal
# [15] = tested on: CCRF-CEM leukemia
# [16] = tested on: MOLT-4 leukemia
# [17] = tested on: LOX IMVI melanoma
# [18] = tested on: ACHN renal
# [19] = tested on: A498 renal
Structure (SMILES),growth [1],growth [2],growth [3],growth [4],growth [5],growth [6],growth [7],growth [8],growth [9],growth [10],growth [11],growth [12],growth [13],growth [14],growth [15],growth [16],growth [17],growth [18],growth [19]
FC(F)(F)c1cc2c(Cl)ncnc2n1CCN1CCCCC1,-30.7% (active),56.2%,13.6%,-35.3% (active),55.8%,83.2%,50.8%,52.5%,-16% (active),72%,59.7%,-96.3% (active),105%,21.3%,4.18% (active),-14.3% (active),,,
N#CCc1nnc(NC(=O)c2ccc(-n3c(=O)[nH]c4ccccc4c3=O)cc2)s1,97.1%,116%,86.8%,94.6%,105%,102%,86.8%,103%,97.7%,94.8%,95.4%,66.7%,104%,86.3%,101%,103%,90.5%,92.1%,96.2%
Nc1nn2c(-c3cc4cc(Br)ccc4oc3=O)ccnc2c1N=Nc1ccc(Br)cc1,31.8%,28.8%,7.89% (active),-1.72% (active),47.7%,22.7%,48.9%,20.5%,60%,25.9%,-23.6% (active),0.343% (active),23.4%,3.98% (active),96.6%,83.1%,18%,,-4.21% (active)
N#CC1=C(c2cccs2)Nc2c(c(-c3ccccc3)nn2-c2ccccc2)C12C(=O)Nc1ccc(Br)cc12 (stereo not drawn),-6.66% (active),-32.8% (active),-39.5% (active),7.99% (active),-3.33% (active),0.371% (active),-52.3% (active),-69.6% (active),-17.2% (active),7.42% (active),-13.7% (active),6.38% (active),12.1%,9.64% (active),1.86% (active),-3.33% (active),-11.3% (active),-11% (active),-10.8% (active)
Cc1cc(N=C(N)c2ccccc2)ccc1OCCCCCCCCn1ccnc1,7% (active),,12.5%,19.3%,27.8%,,-3.8% (active),-68.5% (active),-28.2% (active),20.7%,12.7%,-30.2% (active),,20.2%,12.3%,14.1%,-80.7% (active),9.56% (active),64.6%
O=C(CSc1nnc(-c2ccc(-c3nc4ccccc4[nH]3)cc2)o1)Nc1ccc(Cl)cc1,19.3%,26.6%,62.4%,-37.3% (active),7.32% (active),34.1%,23.9%,-85% (active),70.6%,16.2%,19.6%,57.8%,59.5%,17.1%,32.5%,6.05% (active),-92.4% (active),-86.8% (active),132%
COc1ccc(OC)c(Cn2cc(C#N)c(N)c2C(=O)c2ccc(Br)cc2)c1,26.2%,4.97% (active),50.4%,55.3%,66%,26.6%,29.9%,54.3%,4.44% (active),58.2%,64.4%,,62.4%,45.2%,44.3%,20.4%,49.6%,84.9%,86.7%
COc1ccc(N=Nc2c(N)nn3c(N)c(C#N)c(-c4ccc(C)cc4)nc23)cc1,47.8%,66.1%,22.9%,89.5%,36.8%,55.4%,78.5%,91.1%,91%,36.3%,57.7%,,101%,17.4%,8.68% (active),5.8% (active),50.1%,56.8%,128%
COc1cccc(C(N)=Nc2ccc(OCCCCCCCCn3cncn3)cc2)c1,11.7%,,60.8%,24.6%,37.7%,,27.4%,55.3%,14%,37.4%,20.6%,39.5%,57%,40.3%,16.4%,16.8%,20%,28%,94.3%
NC(=Nc1ccc(OCCCCCCCCn2cnnn2)cc1)c1ccccc1,14.6%,,45.4%,20.8%,36.2%,,28.3%,65.1%,21%,40%,27%,41.6%,64.8%,35.2%,19.6%,20.9%,23%,32.3%,114%
O=C(O)CC1S/C(=N/N=C/c2nc3ccccc3s2)NC1=O (stereo not drawn),76.5%,114%,96.9%,96.3%,103%,96.9%,114%,117%,,54.7%,101%,52.7%,104%,77.3%,93%,95.2%,100%,78.3%,155%
OC1CCC(Cn2c(C(F)(F)F)cc3c(Cl)ncnc32)CC1 (stereo not drawn),-14.2% (active),49.9%,-71.6% (active),-88.6% (active),23.5%,-83.6% (active),-53.5% (active),20.2%,,65.7%,18.5%,-80.2% (active),105%,53.1%,-7.23% (active),-43.5% (active),-98.4% (active),-86.5% (active),119%
COc1ccc2c(c1)C(Sc1ccc(Br)cc1)c1c(nc(N)c(C#N)c1N)O2 (stereo not drawn),76.3%,91.1%,80.4%,80.6%,48.2%,85.6%,76.4%,104%,94.3%,67%,77.1%,43.7%,108%,80.3%,9.55% (active),55%,16.7%,79.7%,103%
OCCn1cc(-c2nc3ccc4[nH]ncc4c3c3c2CCCC3)cn1,26.4%,19.7%,20%,59.3%,67.4%,22.3%,27.9%,59.3%,43.3%,32.8%,36.7%,22.3%,16.5%,1.75% (active),48.4%,31.2%,25.4%,16.3%,-3.55% (active)
COc1ccc(C(=O)c2cc(C(C)=O)c3c(C)cc(C)cn23)cc1,65.9%,72.5%,2.27% (active),24.8%,82.9%,33.6%,63.4%,72.9%,70.9%,49.4%,55%,67.5%,57.4%,38.6%,104%,82.3%,54.9%,56.6%,86.1%
C/C(=N/O)c1ccc(NC(=O)CSc2nnc(-c3ccc4nc(-c5ccc(Cl)cc5)[nH]c4c3)o2)cc1,99.1%,93.2%,55.8%,20.8%,41%,11%,10.5%,-61.5% (active),65.1%,99.8%,28.8%,87.7%,121%,97%,32.5%,19.6%,-64.4% (active),77.3%,158%
Cc1nn(-c2ccccc2)c2nc(C)n(C(=O)N/N=C/c3cccc([N+](=O)[O-])c3)c(=O)c12,63.5%,88.6%,75.4%,94.1%,92.9%,90.7%,73.5%,97.8%,92.9%,49.3%,94.4%,81.4%,138%,90.8%,71.2%,79.2%,82.7%,91%,136%
FC(F)(F)CN1CCN(CCn2c(C(F)(F)F)cc3c(Cl)ncnc32)CC1,-56.7% (active),12.5%,-32.1% (active),-87.5% (active),18.2%,9.63% (active),28.4%,31.3%,-89.4% (active),70.8%,,,114%,24.1%,-16.8% (active),-39% (active),-96.7% (active),-63% (active),104%
Cc1ccc2nc(NC(=O)Nc3cccc(Cl)c3)sc2c1,92%,104%,108%,103%,92.4%,97.2%,91.2%,112%,114%,87.7%,103%,82%,114%,90.7%,89.6%,82.9%,88.1%,105%,144%
COc1c(B(O)O)cc(F)cc1-c1nc2ccc3[nH]ncc3c2c2c1COCC2,99.4%,74.2%,0.778% (active),32.7%,83.1%,64.6%,68.2%,61.9%,93.9%,75.3%,,55%,14.2%,-12.1% (active),19.1%,53.1%,24.2%,36.4%,106%
COc1ccc2[nH]c(=O)c(CSc3ccccc3Nc3nccc(-c4ccc(Cl)cc4)n3)cc2c1,25.8%,17.3%,23.6%,56.8%,38.5%,25.4%,52.6%,74.1%,57.9%,60%,-2.68% (active),45.8%,90.3%,-1.64% (active),28.4%,-2.12% (active),19.4%,31%,85.8%
C[C@H]1[C@@H](CC(=O)N[C@@H](Cc2coc3ccccc23)B(O)O)O[C@@H]2OC3(C)CC[C@H]4[C@H](C)CC[C@@H]1[C@@]24O3,-51.7% (active),-57.4% (active),-19% (active),35%,28.5%,-83.4% (active),-75.8% (active),5.12% (active),-20.7% (active),28.2%,6% (active),12.4%,1.76% (active),15.5%,-0.752% (active),14.2%,-72.7% (active),6.94% (active),44.5%
O=C(CSc1nnc(-c2ccc(-c3nc4ccc(Cl)cc4[nH]3)cc2)o1)Nc1ccc(Br)cc1,18.6%,28.6%,46%,-17.5% (active),-29.1% (active),-6.99% (active),-53.4% (active),-80.6% (active),5.03% (active),41.9%,-22.3% (active),36.6%,75.9%,-25.1% (active),9.42% (active),13.9%,-100% (active),-69.1% (active),162%
COc1ccc2[nH]c(O)c(N=Nc3nc(-c4ccccc4)cs3)c2c1,24.9%,50.5%,-1.94% (active),20%,16%,68.8%,30.8%,45%,,14.4%,2.85% (active),4.1% (active),25.5%,14%,44%,42.5%,14.3%,-16.5% (active),-34.8% (active)
O=C(CSc1nc2sc3c(c2c(=O)n1-c1ccc(Cl)cc1)CCCC3)NNC(=O)c1ccc(F)cc1,91.8%,107%,76%,32%,81.9%,66.9%,41.1%,87%,104%,63.3%,40.1%,,163%,73.1%,73.6%,81.3%,64.2%,85.6%,121%
O=C(/C=C1\C(=O)N(Cc2ccccc2)c2ccccc21)c1cc2ccccc2oc1=O,31.8%,113%,88%,102%,90.7%,90.2%,79.5%,92.1%,109%,79.6%,,42.9%,84.6%,69.9%,43.6%,31.9%,85.2%,17.9%,144%
